Many of the other results were omitted from the sample, so hits are more common in it than they were.
Pf Dd2 growth: Plasmodium falciparum Dd2 growth inhibition; P. falciparum Dd2 growth, SYBR Green, 72 h; Potency, µM (highest dose often 28.9 µM), inactives show top-dose activity, negative = inhibition, usual class: inhibitors; 4.3% of 120,000 active; active = well fitted inhibition curve with a large enough effect;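 also: plate controls were DMSO vehicle for no effect and reference drug for full effect; nearly all actives have a fitted effect of over 65% in size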
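Infected erythrocytes (Dd2, 0.3% parasitemia, 2.5% hematocrit final) are added to compound in RPMI-1640/Albumax II medium, grown 72 h at 37C in low oxygen, then lysed with saponin/Triton-X containing SYBR Green and read by fluorescence.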
* marks the source's active call; other numbers are inactive results; i = inactive; ! = a repeat was not active; [ ] = dose if it differs, or a comment. Potency is read from the fitted curve at half-maximal effect.

SMILES	Pf Dd2 growth
COc1ccc(CCC(=O)NCCC2CCN(C(=O)Nc3cc(F)cc(F)c3)CC2)cc1	-17.7%
COc1cc2c(cc1-c1nccn1-c1ccc(NC(C)=O)cc1)OCCO2	-11.3%
Cc1ccc(CN2CCSc3ccc(C(=O)N4CCN(c5cc(C)ccc5C)CC4)cc32)cc1	11.2µM*
CNC(=O)Nc1ccc(C2(C(=O)N3CCN(c4cccc(Cl)c4)CC3)CCC2)cc1	i
CN1CCC([C@@H]2CN(C(=O)c3nn(C)c4ccccc34)C[C@H]2C(N)=O)CC1	3.1%
CC(C)c1ccc(CC(=O)N2CCCc3ncc(C(=O)NCCc4ccccc4)cc32)cc1	i
Fc1ccc(CCC2CCCNC2)cc1F (stereo not drawn)	7.08µM*
CCOC(=O)c1ccc(N2C(=O)c3n[nH]c(-c4cccs4)c3C2c2ccc(C(C)C)cc2)cc1 (stereo not drawn)	-2.1%
CCCc1noc(-c2ccn3c(CNC(=O)c4cccnc4)nnc3c2)n1	-24.6%
O[C@H]1CC[C@@H](Cc2cc(-c3ccc(F)cc3)on2)O[C@@H]1CNCc1ccncc1	10µM*
CC(=O)N1CCC2(CNS(=O)(=O)c3cnccc3O2)C1 (stereo not drawn)	21.7%
CC(NC(=O)CCc1ccccc1)C(=O)N1CCN(c2ccccn2)CC1 (stereo not drawn)	-3.5%
O=C(Nc1ccccc1)c1nc2c(o1)CCN(Cc1cccs1)CC2	-25.7%[44.1 µM]
O=C(c1ccncc1)N1CCC(Oc2ccccc2-c2nc(-c3ccccc3)no2)C1 (stereo not drawn)	-12.0%
Cc1cn2nc(C(=O)NCc3ccccn3)cc2c(N2CCCC2)n1	-7.5%
COc1cccc(CNC(=O)[C@@H]2C[C@@H](O)CN2C2CCN(C(=O)C(C)C)CC2)c1	-3.2%
O=C1CC(c2ccccc2)N(Cc2ccncc2)CCCN(S(=O)(=O)c2cccc(F)c2)CCN1 (stereo not drawn)	0.501µM*
Cc1cccc(CN2C(=O)c3ccccc3S(=O)(=O)c3ccc(C(=O)N4CCCC4)cc32)c1	i
C[S+](=O)([O-])N1CCC(Cn2ccc3c(N4CCOCC4)nc(-c4cncnc4)cc32)CC1	-18.2%
O=C(Nc1nncs1)C1CC(=O)N(c2n[nH]c3cc(Br)ccc23)C1 (stereo not drawn)	-26.4%
CC1(c2ccccc2)N(Cc2ccccc2C#N)C(=O)OC12CCN(C(=O)Cc1ccccn1)CC2 (stereo not drawn)	i
Cc1nnc(-c2cc(-c3cccc(F)c3)ccn2)n1CCc1ccccc1	-11.2%[44.1 µM]
CCOC(=O)C1(Cc2ccccc2F)CCCN(C(=O)C2=C(C)OCCO2)C1 (stereo not drawn)	-9.7%
O=C(NCCCN1CCN(c2ccccc2F)CC1)c1ccc2nc(CCc3ccccc3)oc2c1	11.2µM*
Cc1ccc(NC(=O)N2C[C@@H](F)C[C@H]2C(=O)N2CCc3ccccc3C2)cc1C	-19.8%
SMILES	Pf Dd2 growth
Cc1ccc(-c2cccc(CN)c2)c(C)c1	14.1µM*
Cc1ccccc1S(=O)(=O)N1CCn2nnc(CCC(=O)NC3CC3)c2C1	18.1%
CC(C)CNC(=O)Cc1c[nH]c2ncc(-c3cnn(C)c3)cc12	i
Cc1ccc(CN2CCC(CNC(=O)NC(C)C)C2)cc1C (stereo not drawn)	8.91µM*
Cc1ccc(NC(=O)C2CCCN(S(=O)(=O)c3cccc4cccnc34)C2)cc1Cl (stereo not drawn)	-1.5%
Clc1ccc(CCNc2nc3ccccc3c3nc(-c4ccccc4)nn23)cc1	5.6%
Cc1ccc(NC(=O)c2ccc3c(c2)N(C)C2CCCCN2C3=O)cc1F (stereo not drawn)	-18.7%
Cc1ccc(-c2ccc(O)cn2)c2cccnc12	17.5%
CSc1cccc(NC(=O)Cn2c(N3CCCCC3)nc(C)c(C)c2=O)c1	i
Cc1cnc(CC2CCN(C(=O)C(C)c3ccccc3)CC2)n1Cc1ccc(F)cc1 (stereo not drawn)	2.24µM*
Cc1cc(CN2C[C@@H](CO)[C@H](NC(=O)c3ccccc3)C2)n(C)n1	35.2%
Cc1ccc(NC(=O)N[C@H]2C[C@@](O)(C(=O)N[C@H](Cc3ccccc3)C(N)=O)C[C@@H](O)[C@@H]2O)cc1	-22.6%
Cc1ccc(-c2cc(-c3ccncc3)c3cncn3c2)cn1	-7.3%[44.1 µM]
CCC(C)NC(=O)Cc1csc2nc(C)c(-c3cc(C)n(-c4ccc(C)cc4)n3)c(=O)n12 (stereo not drawn)	i
COc1ccccc1NC(=O)NC1CC(=O)N(Cc2cccc(F)c2)C1 (stereo not drawn)	-1.0%
O=C(NCCCN1CCOCC1)c1c(OCC2CC2)cc(=O)n2c1CCOCC2	11.0%
Cn1nccc1CN1CCCC2(CN[S+](=O)([O-])c3ccccc3N2)C1 (stereo not drawn)	-10.9%
CC(C)(C)CN1CCOC[C@H]1c1ncc(-c2ccccc2)[nH]1	i
CN(Cc1ccccc1)C1CCOC2(CCN(C(=O)NC3CCCC3)CC2)C1 (stereo not drawn)	6.31µM*

Screening results deposited in PubChem by National Center for Advancing Translational Sciences (NCATS).
